Several values for one entry are separate records, joined by “and”; a condition that tells them apart may be missing. Identical values can stand only once. About 83,000 compounds went through this panel and 20% of them were active in at least one assay; those are over-represented in the sample as a whole.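 Method: cells in 96-well plates; compound added at one concentration; 48 h incubation; percent growth measured; values under 10 scored active.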 Values without a mark were called inactive. Activity calls are given as the source filed them.
Each compound was assayed on U251 CNS (assay: NCI-60 one-dose screen, 48 h (100 = growth as untreated, 0 = no growth, -100 = all killed)). Details: 10 µM unless noted.

Compound	growth
COc1ccc(-c2[nH]c3ccccc3c2-c2ccc(OC)cc2)cc1	44%
COc1ccc(/C=N\Nc2nc(SCC(C)C)nc(-c3ccc(OC)cc3)c2C#N)cc1	-7.88% (active)
CN(C)C(=O)c1cc2cnc(Nc3ccc(-c4csc5c(=S)cc(N6CCOCC6)oc45)cc3)nc2n1C1CCCC1	7.08% (active)
O=C(Nc1ccc2ncsc2c1)c1csc(Nc2ccc3[nH]ncc3c2)n1	38.6%
NS(=O)(=O)c1ccc(C(=O)N=Nc2c(O)[nH]c3c(F)cccc23)cc1	98.6%
C/C=C(\C)C(=O)N[C@H]1CC[C@]2(C)C3CC[C@@]4(C)C(CC[C@@H]4C(C)N(C)C)C3CCC2[C@H]1OC(C)=O (stereo not given in full)	-66.1% (active)
CC(=O)N1N=C(c2ccc(Nc3nc(Nc4ccc(F)cc4)nc(Nc4ccc(Cl)cc4)n3)cc2)CC1c1ccc(N(C)C)cc1 (stereo not given)	53.7%
ON=C1CCCCCCCC1	107% and 110%
Cc1ccc(NC(=O)c2sc3nc(C)c(C(=O)c4ccccc4)cc3c2N)cc1	88.5%
O=C(/C=C/c1ccc([N+](=O)[O-])cc1)c1ccccc1	80.8%
COc1cc(CO)cc2cc3ccccc3nc12	99.2%
O=C(Cc1ccc(F)cc1)c1ccccc1	106%
COc1cc(-c2[nH]ncc2Nc2ccc(Cl)cc2)cc(OC)c1OC	68.9%
CC1(Cc2ccccc2)CC2=C(C(=O)O1)C(c1ccccc1)NC(=O)N2 (stereo not given)	104%
C=CCN1C=CC(=O)[C@H](O[Si](C)(C)C(C)(C)C)[C@@H]1/C=C/c1ccccc1	-39.6% [100 µM] (active)
Cc1ccc(-c2nc3nc(-c4ccc(Cl)cc4)nc(N4CCCNCC4)c3o2)cc1	-86.9% (active)
CC1=C2[C@@H](CC1)[C@]1(C)O[C@@](C3CC3)(C[C@H]1OC(=O)CO)[C@H]2OC(=O)/C=C/c1ccccc1	88.3%
CCN1CCN(C(=O)[C@]23CC[C@@H](C)[C@H](C)[C@@H]2C2=CC[C@@H]4[C@@]5(C)CCC(=O)C(C)(C)[C@@H]5CC[C@@]4(C)[C@]2(C)CC3)CC1	-44.9% (active)
CCCO/N=C/c1ccccn1	103% and 101%
CN(C)CCN1C(=O)c2c(c3c4ccccc4n4c3c3c2c2ccccc2n3C2CC(O)C(O)C4(C)O2)C1=O (stereo not given)	17.9%
CCOC(=O)c1c(-c2ccc(C)cc2)c(C#N)c(=O)n(-c2cccc(C(F)(F)F)c2)c1N	102%
CCCCCCCCCCCCCCCC(=O)O[C@@H]1[C@@H](O)[C@@H](O)C([C@H](NC(=O)[C@@H]2C[C@@H](CCC)CN2C)[C@H](C)Cl)O[C@@H]1SC (stereo not given in full)	102%
O=C1/C(=C/c2cn(-c3ccccc3)nc2-c2ccccc2)SC(=S)N1c1ccc(Cl)cc1	57.2%
CN(C)CCCn1c2c(c3ccc(N4CCNCC4)cc3c1=O)C(=O)c1ccccc1-2	-54.1% (active)
CCOc1ccccc1NC(=O)c1cc2ccccc2cc1O	24.4%
COc1ccc(C/C(C)=C(/c2ccc(OCCN3CCCCCC3)cc2)c2ccc(OC(=O)c3ccccc3)cc2)cc1	107%

Each compound was assayed on PC-3 prostate in the same assay as above. Details: 10 µM unless noted.

Compound	growth
COc1ccc(C(=O)c2ccc(OC)c(OC)c2OC)cc1	35.5% and 32.9%
O=C1/C(=C/c2ccccc2)CN(C(=O)C(Cl)Cl)C/C1=C\c1ccccc1	-32.8% (active)
C=C(C)[C@@H]1CC[C@]2(C(=O)O)CC[C@]3(C)[C@H](CC[C@@H]4[C@@]5(C)CCC(N)C(C)(C)[C@@H]5CC[C@]43C)[C@@H]12 (stereo not given in full)	66.5%
N#C/C(=C\c1ccc(Br)cc1)n1nnc2c(F)cccc21	4.26% (active)
COC1=CC(=O)C(OC)=C(O)C1=O	97.2%
CC(C)(C)c1cc(NC(=O)Nc2ccc(-c3cn4c(n3)sc3cc(OCCN5CCOCC5)ccc34)cc2)no1	22.8% and 15.2%
COc1cccc(C2C(C#N)=C(N)Oc3cc(OCCCCCC[P+](c4ccccc4)(c4ccccc4)c4ccccc4)ccc32)c1 (stereo not given)	-13.1% (active)
COc1ccc(-c2ccccc2)cc1-c1c(Nc2cc(Cl)cc(Cl)c2O)c(=O)c1=O	12.5%
Cc1ccc(S(=O)(=O)Nc2cc(Sc3ccccc3)c(O)c3ccccc23)cc1	34.6%
COC(=O)c1[nH]nc(OC)c1C1(C(C#N)c2nc3ccccc3s2)CCCc2ccccc21 (stereo not given)	79.5%
COc1ccc(-c2cc(-c3cccc(Cl)c3)c(C#N)c(=O)[nH]2)c(OC)c1	92.3%
Cc1nc(-n2[nH]c(=O)ccc2=O)sc1N=Nc1ccccc1	95.8%
COc1ccc(-c2csc(NC(=O)CN3CCN(CCO)CC3)n2)cc1NS(=O)(=O)c1cccc2c(N(C)C)cccc12	72.7%
COc1ccc(-c2[nH]c3ccccc3c2-c2ccc(OC)cc2)cc1	47.5%
COc1ccc(/C=N\Nc2nc(SCC(C)C)nc(-c3ccc(OC)cc3)c2C#N)cc1	53.6%
CN(C)C(=O)c1cc2cnc(Nc3ccc(-c4csc5c(=S)cc(N6CCOCC6)oc45)cc3)nc2n1C1CCCC1	-4.89% (active)
O=C(Nc1ccc2ncsc2c1)c1csc(Nc2ccc3[nH]ncc3c2)n1	40.6%
NS(=O)(=O)c1ccc(C(=O)N=Nc2c(O)[nH]c3c(F)cccc23)cc1	94.9%
C/C=C(\C)C(=O)N[C@H]1CC[C@]2(C)C3CC[C@@]4(C)C(CC[C@@H]4C(C)N(C)C)C3CCC2[C@H]1OC(C)=O (stereo not given in full)	0.354% (active)
CC(=O)N1N=C(c2ccc(Nc3nc(Nc4ccc(F)cc4)nc(Nc4ccc(Cl)cc4)n3)cc2)CC1c1ccc(N(C)C)cc1 (stereo not given)	22.2%

Compound	growth
ON=C1CCCCCCCC1	95.3% and 104%
Cc1ccc(NC(=O)c2sc3nc(C)c(C(=O)c4ccccc4)cc3c2N)cc1	92.2%
O=C(/C=C/c1ccc([N+](=O)[O-])cc1)c1ccccc1	77.5%
COc1cc(CO)cc2cc3ccccc3nc12	104%
O=C(Cc1ccc(F)cc1)c1ccccc1	91.4%
COc1cc(-c2[nH]ncc2Nc2ccc(Cl)cc2)cc(OC)c1OC	59.9%
CC1(Cc2ccccc2)CC2=C(C(=O)O1)C(c1ccccc1)NC(=O)N2 (stereo not given)	92%
C=CCN1C=CC(=O)[C@H](O[Si](C)(C)C(C)(C)C)[C@@H]1/C=C/c1ccccc1	-76.2% [100 µM] (active)
Cc1ccc(-c2nc3nc(-c4ccc(Cl)cc4)nc(N4CCCNCC4)c3o2)cc1	-79.8% (active)
CC1=C2[C@@H](CC1)[C@]1(C)O[C@@](C3CC3)(C[C@H]1OC(=O)CO)[C@H]2OC(=O)/C=C/c1ccccc1	68%
CCN1CCN(C(=O)[C@]23CC[C@@H](C)[C@H](C)[C@@H]2C2=CC[C@@H]4[C@@]5(C)CCC(=O)C(C)(C)[C@@H]5CC[C@@]4(C)[C@]2(C)CC3)CC1	4.66% (active)
CCCO/N=C/c1ccccn1	117% and 96.1%
CN(C)CCN1C(=O)c2c(c3c4ccccc4n4c3c3c2c2ccccc2n3C2CC(O)C(O)C4(C)O2)C1=O (stereo not given)	30.2%
CCOC(=O)c1c(-c2ccc(C)cc2)c(C#N)c(=O)n(-c2cccc(C(F)(F)F)c2)c1N	110%
CCCCCCCCCCCCCCCC(=O)O[C@@H]1[C@@H](O)[C@@H](O)C([C@H](NC(=O)[C@@H]2C[C@@H](CCC)CN2C)[C@H](C)Cl)O[C@@H]1SC (stereo not given in full)	97.6%
O=C1/C(=C/c2cn(-c3ccccc3)nc2-c2ccccc2)SC(=S)N1c1ccc(Cl)cc1	56.8%
CN(C)CCCn1c2c(c3ccc(N4CCNCC4)cc3c1=O)C(=O)c1ccccc1-2	-34.7% (active)
CCOc1ccccc1NC(=O)c1cc2ccccc2cc1O	20.9%
COc1ccc(C/C(C)=C(/c2ccc(OCCN3CCCCCC3)cc2)c2ccc(OC(=O)c3ccccc3)cc2)cc1	101%

From PubChem BioAssay (NCI)
